The text below walks through data of ChEMBL document CHEMBL4513216, “Probing the Open Global Health Chemical Diversity Library for Multistage-Active Starting Points for Next-Generation Antimalarials” (ACS Infect Dis, 2020).

Among all 69,000 compounds or so, about 8,600 (12%) showed an effect of 50% or more. The sample holds strong results, similar compounds and a random draw of the others, so the mix is not that of the screen.

The experiment has as its system Plasmodium berghei. Put plainly: Screen against P. berghei liver stage (PbLuc), transformed with Luciferase, at 10uM. The format is functional, HepG2. Conditions: tested at 10 uM.
For `COc1cccc(-c2n[nH]cc2-c2nc(CN3CCCC3)no2)c1`, the INHIBITION is recorded as 34%.

As for `NC(=O)C1CCN(Cc2ccc(S(=O)(=O)N3CCCC3)o2)CC1`, the INHIBITION was 16.5%.

For the compound `Cc1noc(-c2cccnc2N(C)Cc2cc(C)on2)n1`, the INHIBITION worked out at 50.8%.

On to `CCO[C@@H]1CCN(C(=O)c2ccc[nH]2)[C@@H]1Cc1cccnc1`, for which the INHIBITION came out at 36.9%.

On to `Cn1c(N2CCOCC2)nc2cc(C(=O)NCc3cccnc3)ccc21`, for which the INHIBITION is given as 48.2%.

On to `Cc1nccn1CCN(C)C(=O)c1cn(CC2CCCCC2)nn1`, for which the INHIBITION is 41.8%.

Consider `Cc1cnc(C(=O)N2C[C@@H]3CC[C@H]2CN(Cc2cscn2)C3)[nH]1`, for which the INHIBITION is 42.1%.

As to `Cc1nc(C(=O)N2CC[C@@]3(C[C@@H](NS(C)(=O)=O)CCO3)C2)cs1`, the INHIBITION stood at 62.5%.

As for `CC(C)CCN1CCC2(CC1)CN(C(=O)c1cnccn1)CCO2`, the INHIBITION came to -12.6%.

As to `COCCN(Cc1ccccn1)C(=O)CC1OCCc2ccccc21` (configuration not stated), the INHIBITION was determined as 10.9%.

With `CCn1cncc1CN(Cc1ccc(OC)cc1OC)CC1CCCO1` (configuration not stated), the INHIBITION is given as 41.2%.

For `O=S(=O)(NCCC(O)c1ccoc1)c1ccc(Cl)s1` (configuration not stated), the INHIBITION is on record as -5.22%.

`CCn1cc2c(n1)CN(CC1CC1)CC2COCC1CC1` (configuration not stated): the INHIBITION worked out at 19.3%.

For the compound `c1cc(N2CCC3(COCc4cnc(NCC5CC5)nc43)C2)ncn1` (configuration not stated), the INHIBITION is recorded as 31.7%.

On to `CC(C)C(C)NC(=O)c1cc(Br)c2c(c1)OCCO2` (configuration not stated), for which the INHIBITION was determined as 23.5%.

For the compound `Cc1occc1C(=O)NC1CCN(C(=O)Nc2cccnc2)CC1`, the INHIBITION is 46.3%.

For the compound `CC(NCc1ccc(OCc2nccn2C)cc1)c1cccnc1` (configuration not stated), the INHIBITION is -63.6%.

Consider `Cc1cccc2nc(C(=O)N3CCC4(CCC(=O)N(C)C4)CC3)c(F)n12`, for which the INHIBITION is recorded as 33.4%.

Consider `COc1c(C)cnc(CN(C)C2CCCCC2)c1C`, for which the INHIBITION came out at 72%.

Take `O=C(c1ccnnc1)N1CCN(Cc2ccncc2)c2ncccc2C1`: the INHIBITION is listed as 23.3%.

Take `Cc1noc(CN2CCOC(CN(C)C)C2)n1` (configuration not stated): the INHIBITION is recorded as 31.9%.

Consider `Cc1[nH]ncc1C(=O)N1CCCC(c2cc(C(F)(F)F)[nH]n2)C1` (configuration not stated), for which the INHIBITION is listed as 24%.

Take `CC1COCCN1C(=O)NCCn1ccnc1` (configuration not stated): the INHIBITION turned out to be -3.94%.

For `CCOc1ccc(Cl)c(C(=O)N2CCCSCC2)n1`, the INHIBITION turned out to be 18.2%.

Turning to `CC(=O)Nc1ccc(CNc2ccn(Cc3ccccc3)n2)cc1`, the INHIBITION came out at -51.8%.

Turning to `CC(=O)N(Cc1noc(C)n1)C1CCN(Cc2ccon2)C1` (configuration not stated), the INHIBITION is listed as 65.5%.

`Cc1c(C(=O)NCc2ccnc(OCC(F)(F)F)c2)cnn1C`: the INHIBITION is -6.11%.

For the compound `CNC(=O)[C@@H]1COC[C@H]2CN(C(=O)c3ccc(C)c(C)c3)C[C@H]21`, the INHIBITION was 51.2%.

For the compound `CCOCC1c2c(cnn2CC2CC2)CCN1Cc1nccs1` (configuration not stated), the INHIBITION stood at 30.3%.

In the case of `CN(CCNC(=O)Nc1ccn(C)n1)Cc1ccc(F)cc1`, the INHIBITION is on record as 52.7%.

On to `COc1ccc(-c2ccc(C(=O)O)c(F)c2)c(F)c1`, for which the INHIBITION turned out to be 15.2%.

For the compound `CN(C)C[C@H]1OC[C@@H]2CCN(C(=O)NCc3cccc(F)c3)C[C@@H]21`, the INHIBITION amounted to 61.9%.

For `CCN(Cc1nc2c(cnn2C)c(=O)[nH]1)c1cccc(C)c1`, the INHIBITION amounted to 11.2%.

Regarding `Cc1nn(C)c(C)c1-c1ccnc(N(C)Cc2noc(C(C)C)n2)n1`, the INHIBITION is 4.35%.

As for `CCOCc1ccc(NC(=O)N2CCCC2c2nncn2C)cc1` (configuration not stated), the INHIBITION came to 43.7%.

On to `CCN1CC2(CCC1=O)CCN(C(=O)c1ccc(Cl)cc1O)CC2`, for which the INHIBITION was 36.8%.

Consider `CC(C)CN1CCC2(CCN(Cc3ccc(F)cc3)CC2)C1=O`, for which the INHIBITION turned out to be -15.9%.

Turning to `Cn1ncc(NC(=O)Cn2cc(-c3ccc(F)cn3)cn2)n1`, the INHIBITION is 77.9%.

With `COc1cc(F)ccc1NC(=O)NCCNC(=O)OC(C)(C)C`, the INHIBITION was determined as 19.1%.

Turning to `O=C(Nc1ccccc1F)C1CN(C(=O)c2ccc3c(c2)OCO3)C1`, the INHIBITION stood at 46.1%.

On to `CCc1nc(C)c(C(=O)NCCNc2ncccn2)s1`, for which the INHIBITION was 29.1%.

In the case of `O=C(c1ccnc(-n2cnnc2)c1)N1CCCC2(CCNC2)C1` (configuration not stated), the INHIBITION came out at 56.5%.

On to `O=C(CCn1ccc2ccccc21)N1CCC(Nc2cccnc2)CC1`, for which the INHIBITION is -22.4%.

Consider `CCC1(CC)Cc2ccccc2-c2nc(CN(C)C)nc(O)c21`, for which the INHIBITION is 53.7%.

As to `COc1cccc(Nc2nc(C3CCCNC3)c3sc(C)c(C)n23)c1` (configuration not stated), the INHIBITION was 11.65%.

Take `Cc1ccc(C(=O)NCCCn2cccn2)c(=O)[nH]1`: the INHIBITION was found to be -1.98%.

For the compound `CO[C@H]1CN(C(=O)c2cccnc2)[C@@H]2CCCO[C@H]12`, the INHIBITION is -14.7%.

With `NC(=O)c1cccc(NC(=O)CSc2ccc3c(c2)CCC3)c1`, the INHIBITION amounted to 40.6%.

As for `Cn1ccnc1CN1CCN(Cc2noc(-c3ccccc3)n2)CC1`, the INHIBITION amounted to 24.4%.

As to `CN(C)S(=O)(=O)N1C[C@H]2CC[C@@H](C1)N(C/C=C/c1ccc(F)cc1)C2`, the INHIBITION is given as 30.7%.

In the case of `O=C1N(CC2CC2)CCCC1(O)CN1CCc2[nH]ncc2C1` (configuration not stated), the INHIBITION came to 79.1%.

Turning to `O=C(c1cnc2c(cnn2C2CCCC2)c1)N1CCN(CCO)CC1`, the INHIBITION is recorded as 24%.
